Measurements from the supplement of paper PMC10849652.
Targets with a hit are over-represented here; the source holds about 8,800 in all. About 0.5% of all pairs of compound and target were hits.

What was measured:
Test in all cases: log2 fold change, soluble protein after heating vs DMSO (PISA); higher = thermal stabilisation; K562 lysate, 10 uM; active = over 0.2 and 3.5 SD of the protein, either way, in both replicates (recomputed)
[1] = compound: CCCS(=O)(=O)Nc1ccc(F)c(C(=O)c2c[nH]c3ncc(-c4ccc(Cl)cc4)cc23)c1F [vemurafenib]
Summary of the method: (§1)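 Values give the log-two fold change in thermal stability against solvent controls, from duplicates. Crude K562 extract at 1 mg/mL protein, made by dounce homogenisation in PBS pH 7.4 with 1 mM MgCl2, was treated with 10 μM compound for 30 min. After 3 min heating across 48°C-58°C, aliquots were pooled, adjusted to 0.5% NP-40 at 4°C and centrifuged at 21,000xg for 90 min. The supernatant was measured by TMTpro 16plex LC-MS/MS with channel sums equalised.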

[2] = compound: CCCS(=O)(=O)Nc1ccc(F)c(C(=O)c2c[nH]c3ncc(Cl)cc23)c1F
Summary of the method: as §1

[3] = compound: CCN(CCCOc1ccc2c(Nc3cc(CC(=O)Nc4cccc(F)c4)[nH]n3)ncnc2c1)CCOP(=O)(O)O [barasertib]
Summary of the method: as §1

[4] = compound: CC[C@@H]1C(=O)N(C)c2cnc(Nc3ccc(C(=O)NC4CCN(C)CC4)cc3OC)nc2N1C1CCCC1
Summary of the method: as §1

[5] = compound: CC[C@@H]1C(=O)N(C)c2cnc(Nc3ccc(C(=O)N[C@H]4CC[C@H](N5CCN(CC6CC6)CC5)CC4)cc3OC)nc2N1C(C)C [volasertib]
Summary of the method: as §1

[6] = compound: CCn1c(C(=O)N(C2CC2)C2CC2)cc2c3c(ncn3C)c(Nc3cc(C)n(C)n3)nc21
Summary of the method: as §1

[7] = compound: CCn1cc(-c2ccnc3[nH]c(-c4cccc(CN(C)C)c4)cc23)c(-c2ccc(NC(=O)N(C)C)cc2)n1
Summary of the method: as §1

[8] = compound: CN1CCC(CNc2ccc3ncc(-c4cccc(OC(F)(F)F)c4)n3n2)CC1
Summary of the method: as §1

[9] = compound: CN1CCN(CCOc2cc(OC3CCOCC3)c3c(Nc4c(Cl)ccc5c4OCO5)ncnc3c2)CC1 [saracatinib]
Summary of the method: as §1

[10] = compound: CN1CCN(c2nc(C3=C(c4c[nH]c5ccccc45)C(=O)NC3=O)c3ccccc3n2)CC1 [sotrastaurin]
Summary of the method: as §1

Measured: log2 fold change

COQ8A (UniProt Q8NI60)
active: [8] 0.573 | [9] 0.697
inactive: [1] 0.036 | [2] -0.009 | [3] 0.134 | [4] 0.026 | [5] -0.026 | [6] -0.029 | [7] -0.214 | [10] 0.016

COG6 (UniProt Q9Y2V7)
inactive: [1] 0.062 | [2] 0.013 | [3] 0.072 | [4] -0.004 | [5] -0.046 | [6] 0.015 | [7] -0.116 | [8] 0.017 | [9] 0.073 | [10] -0.017

DDX54 isoform 2 (UniProt Q8TDD1)
inactive: [1] -0.041 | [2] 0.017 | [4] -0.069 | [5] -0.045 | [6] 0.053 | [7] -0.056 | [8] 0 | [9] -0.015 | [10] 0.045
active: [3] -0.319

CPT1A (UniProt P50416)
inactive: [1] 0.024 | [2] 0.035 | [3] 0.048 | [4] 0.038 | [5] 0.032 | [6] -0.018 | [7] 0 | [8] -0.137 | [9] -0.004 | [10] -0.014

DHFR (UniProt P00374)
inactive: [1] -0.047 | [3] 0.061 | [4] -0.035 | [5] 0.013 | [6] 0.046 | [7] 0.072 | [8] -0.019 | [9] -0.008 | [10] 0.042
active: [2] 0.206

CNST (UniProt Q6PJW8)
inactive: [1] 0.002 | [2] -0.026 | [3] -0.07 | [4] 0.079 | [5] -0.008 | [6] 0.02 | [7] -0.066 | [8] 0.019 | [9] 0.033 | [10] 0.039

DLGAP5 (UniProt Q15398)
UniProt Q15398, sequence (Q15398 whole entry, looked up): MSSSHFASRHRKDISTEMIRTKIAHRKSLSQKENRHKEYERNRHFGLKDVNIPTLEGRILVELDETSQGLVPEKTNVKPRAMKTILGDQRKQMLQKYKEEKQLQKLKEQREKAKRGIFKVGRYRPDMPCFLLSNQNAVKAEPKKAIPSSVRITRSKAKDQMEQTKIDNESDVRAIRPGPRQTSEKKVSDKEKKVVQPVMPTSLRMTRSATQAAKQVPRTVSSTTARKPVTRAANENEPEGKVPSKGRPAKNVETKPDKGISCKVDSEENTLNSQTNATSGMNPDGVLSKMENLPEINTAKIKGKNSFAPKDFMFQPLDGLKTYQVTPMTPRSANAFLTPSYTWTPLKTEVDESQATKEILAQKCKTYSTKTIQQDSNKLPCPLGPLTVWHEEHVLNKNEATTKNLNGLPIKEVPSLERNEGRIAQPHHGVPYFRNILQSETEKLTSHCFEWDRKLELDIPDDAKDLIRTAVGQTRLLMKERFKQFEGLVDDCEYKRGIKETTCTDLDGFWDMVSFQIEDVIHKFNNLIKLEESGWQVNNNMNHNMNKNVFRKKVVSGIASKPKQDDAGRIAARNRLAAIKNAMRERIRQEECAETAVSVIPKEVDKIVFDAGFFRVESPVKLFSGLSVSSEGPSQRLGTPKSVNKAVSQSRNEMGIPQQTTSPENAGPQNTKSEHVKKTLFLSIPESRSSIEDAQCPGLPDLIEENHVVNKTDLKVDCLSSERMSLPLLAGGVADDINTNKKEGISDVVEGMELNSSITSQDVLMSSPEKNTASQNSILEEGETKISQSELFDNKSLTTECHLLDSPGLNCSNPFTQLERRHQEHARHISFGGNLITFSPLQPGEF
inactive: [1] 0.01 | [2] 0.009 | [3] 0.007 | [4] -0.018 | [5] -0.013 | [6] 0 | [7] -0.024 | [8] 0.019 | [9] 0.013 | [10] -0.004

DENND6A (UniProt Q8IWF6)
UniProt Q8IWF6, sequence (Q8IWF6 whole entry, looked up): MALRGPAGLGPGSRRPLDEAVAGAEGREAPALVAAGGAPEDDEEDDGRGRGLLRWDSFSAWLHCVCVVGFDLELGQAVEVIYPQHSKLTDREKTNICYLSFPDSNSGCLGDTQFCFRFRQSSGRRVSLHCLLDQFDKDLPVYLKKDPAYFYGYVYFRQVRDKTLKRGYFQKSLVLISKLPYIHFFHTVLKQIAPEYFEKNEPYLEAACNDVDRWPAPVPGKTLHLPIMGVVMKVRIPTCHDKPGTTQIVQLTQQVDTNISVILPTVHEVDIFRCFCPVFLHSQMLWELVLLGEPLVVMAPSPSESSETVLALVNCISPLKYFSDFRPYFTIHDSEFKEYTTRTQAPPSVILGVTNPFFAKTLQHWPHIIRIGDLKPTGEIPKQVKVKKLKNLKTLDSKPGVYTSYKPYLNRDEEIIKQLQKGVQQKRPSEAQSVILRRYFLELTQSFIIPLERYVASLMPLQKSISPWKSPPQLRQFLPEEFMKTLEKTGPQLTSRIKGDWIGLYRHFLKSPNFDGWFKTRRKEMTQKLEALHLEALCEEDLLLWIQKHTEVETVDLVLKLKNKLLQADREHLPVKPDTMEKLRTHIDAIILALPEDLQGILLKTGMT
inactive: [1] 0.025 | [2] 0.033 | [3] 0.066 | [4] 0.029 | [5] -0.062 | [6] 0.019 | [7] 0.017 | [8] 0.004 | [9] -0.012 | [10] -0.027

CHMP4A isoform 2 (UniProt Q9BY43)
UniProt Q9BY43, sequence (Q9BY43 whole entry, looked up): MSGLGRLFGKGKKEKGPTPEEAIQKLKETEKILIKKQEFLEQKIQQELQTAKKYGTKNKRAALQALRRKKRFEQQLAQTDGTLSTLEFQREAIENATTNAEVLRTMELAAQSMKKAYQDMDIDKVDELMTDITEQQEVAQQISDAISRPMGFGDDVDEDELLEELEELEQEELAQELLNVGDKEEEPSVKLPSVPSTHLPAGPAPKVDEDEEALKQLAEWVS
inactive: [1] 0 | [2] -0.002 | [3] -0.053 | [4] 0.064 | [5] 0.039 | [6] -0.002 | [8] 0.222 | [9] 0.048 | [10] 0.024
active: [7] -0.278

DEF6 (UniProt Q9H4E7)
inactive: [1] -0.004 | [2] -0.005 | [3] -0.05 | [4] -0.101 | [5] -0.05 | [6] -0.033 | [7] -0.071 | [8] 0.049 | [9] 0.07 | [10] 0.004

CLP1 (UniProt Q92989)
inactive: [1] -0.035 | [2] 0 | [3] 0.03 | [4] -0.045 | [5] -0.05 | [6] 0.015 | [7] -0.13 | [8] 0.096 | [9] 0.115 | [10] 0.036

COMT (UniProt P21964)
UniProt P21964, sequence (P21964 whole entry, looked up): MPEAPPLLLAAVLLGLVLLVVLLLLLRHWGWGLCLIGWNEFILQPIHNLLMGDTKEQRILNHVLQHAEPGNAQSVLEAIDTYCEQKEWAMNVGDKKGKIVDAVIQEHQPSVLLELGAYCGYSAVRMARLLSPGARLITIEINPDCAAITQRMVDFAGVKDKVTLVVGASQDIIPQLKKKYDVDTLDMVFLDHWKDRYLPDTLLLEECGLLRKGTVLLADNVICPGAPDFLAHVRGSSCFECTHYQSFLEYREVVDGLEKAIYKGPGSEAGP
inactive: [1] -0.052 | [2] 0.012 | [3] 0.024 | [4] -0.101 | [5] -0.056 | [6] 0.039 | [7] 0.026 | [8] 0.005 | [9] 0.008 | [10] 0.036

DDA1 (UniProt Q9BW61)
inactive: [1] -0.02 | [2] 0.038 | [3] -0.004 | [4] 0.003 | [5] 0 | [6] 0.046 | [7] 0 | [8] -0.023 | [9] 0.019 | [10] -0.025

DERA (UniProt Q9Y315)
UniProt Q9Y315, sequence (Q9Y315 whole entry, looked up): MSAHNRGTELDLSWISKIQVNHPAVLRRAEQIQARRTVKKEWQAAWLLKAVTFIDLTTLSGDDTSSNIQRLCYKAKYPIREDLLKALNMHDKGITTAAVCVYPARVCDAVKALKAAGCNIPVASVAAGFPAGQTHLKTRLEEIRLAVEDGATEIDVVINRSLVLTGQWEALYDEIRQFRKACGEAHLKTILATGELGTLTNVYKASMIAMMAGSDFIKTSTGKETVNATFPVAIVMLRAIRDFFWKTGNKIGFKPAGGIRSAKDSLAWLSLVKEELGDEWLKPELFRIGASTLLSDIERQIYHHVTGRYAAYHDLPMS
active: [7] 0.985
inactive: [1] -0.013 | [2] -0.001 | [3] -0.064 | [4] 0.077 | [5] 0.025 | [6] -0.031 | [8] -0.115 | [9] 0 | [10] -0.03

CSK (UniProt P41240)
UniProt P41240, sequence (P41240 whole entry, looked up): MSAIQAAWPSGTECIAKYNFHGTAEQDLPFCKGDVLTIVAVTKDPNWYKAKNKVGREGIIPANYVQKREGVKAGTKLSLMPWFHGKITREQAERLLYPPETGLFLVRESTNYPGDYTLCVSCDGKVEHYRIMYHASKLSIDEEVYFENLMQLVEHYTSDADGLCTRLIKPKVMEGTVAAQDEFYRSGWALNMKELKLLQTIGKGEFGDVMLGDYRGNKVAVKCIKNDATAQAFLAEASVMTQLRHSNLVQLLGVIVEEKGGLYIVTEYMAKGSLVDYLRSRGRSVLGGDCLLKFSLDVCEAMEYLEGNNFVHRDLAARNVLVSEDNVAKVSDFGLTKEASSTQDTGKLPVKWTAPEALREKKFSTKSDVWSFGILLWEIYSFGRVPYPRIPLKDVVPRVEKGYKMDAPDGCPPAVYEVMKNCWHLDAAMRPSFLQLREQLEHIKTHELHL
inactive: [1] 0.43 | [2] 0.304 | [3] 0.187 | [4] -0.046 | [5] -0.09 | [6] -0.068 | [7] 0.015 | [8] 0.096 | [9] 0.37 | [10] -0.043

CLPTM1L (UniProt Q96KA5)
inactive: [1] -0.006 | [2] 0.049 | [3] 0.079 | [4] 0.067 | [5] -0.043 | [6] 0.012 | [7] -0.099 | [8] 0.016 | [9] 0.049 | [10] -0.001

CIB1 (UniProt Q99828)
inactive: [1] 0.096 | [2] 0.027 | [3] 0.155 | [4] -0.013 | [5] 0.008 | [6] -0.047 | [7] -0.028 | [8] -0.028 | [9] 0.017 | [10] -0.077

CKM (UniProt P06732)
active: [7] -0.574
inactive: [1] 0.072 | [2] -0.018 | [3] -0.018 | [4] 0.086 | [5] -0.084 | [6] -0.039 | [8] 0.17 | [9] -0.014 | [10] 0.086

CORO7 isoform 3 (UniProt P57737)
inactive: [1] 0.031 | [2] 0.013 | [3] 0.008 | [4] -0.042 | [5] -0.01 | [6] 0.016 | [7] 0.044 | [8] -0.175 | [9] 0.004 | [10] 0.008

DHCR7 (UniProt Q9UBM7)
inactive: [1] -0.02 | [2] 0.004 | [3] 0.029 | [4] -0.061 | [5] -0.036 | [6] 0.025 | [7] -0.033 | [8] -0.069 | [9] 0.017 | [10] -0.041

DIAPH3 (UniProt Q9NSV4)
inactive: [1] 0.041 | [2] 0.028 | [3] 0.057 | [4] -0.023 | [5] -0.099 | [6] 0.058 | [7] -0.098 | [8] -0.092 | [9] 0.053 | [10] 0.064

CLASP1 isoform 4 (UniProt Q7Z460)
inactive: [1] 0.272

CNOT6L (UniProt Q96LI5)
inactive: [1] 0.035 | [2] -0.007 | [3] 0.065 | [4] -0.006 | [5] 0.006 | [6] 0.078 | [8] 0.107 | [9] 0.048 | [10] -0.019
active: [7] -0.422

CTNND1 isoform 3 (UniProt O60716)
UniProt O60716, sequence (O60716 whole entry, looked up): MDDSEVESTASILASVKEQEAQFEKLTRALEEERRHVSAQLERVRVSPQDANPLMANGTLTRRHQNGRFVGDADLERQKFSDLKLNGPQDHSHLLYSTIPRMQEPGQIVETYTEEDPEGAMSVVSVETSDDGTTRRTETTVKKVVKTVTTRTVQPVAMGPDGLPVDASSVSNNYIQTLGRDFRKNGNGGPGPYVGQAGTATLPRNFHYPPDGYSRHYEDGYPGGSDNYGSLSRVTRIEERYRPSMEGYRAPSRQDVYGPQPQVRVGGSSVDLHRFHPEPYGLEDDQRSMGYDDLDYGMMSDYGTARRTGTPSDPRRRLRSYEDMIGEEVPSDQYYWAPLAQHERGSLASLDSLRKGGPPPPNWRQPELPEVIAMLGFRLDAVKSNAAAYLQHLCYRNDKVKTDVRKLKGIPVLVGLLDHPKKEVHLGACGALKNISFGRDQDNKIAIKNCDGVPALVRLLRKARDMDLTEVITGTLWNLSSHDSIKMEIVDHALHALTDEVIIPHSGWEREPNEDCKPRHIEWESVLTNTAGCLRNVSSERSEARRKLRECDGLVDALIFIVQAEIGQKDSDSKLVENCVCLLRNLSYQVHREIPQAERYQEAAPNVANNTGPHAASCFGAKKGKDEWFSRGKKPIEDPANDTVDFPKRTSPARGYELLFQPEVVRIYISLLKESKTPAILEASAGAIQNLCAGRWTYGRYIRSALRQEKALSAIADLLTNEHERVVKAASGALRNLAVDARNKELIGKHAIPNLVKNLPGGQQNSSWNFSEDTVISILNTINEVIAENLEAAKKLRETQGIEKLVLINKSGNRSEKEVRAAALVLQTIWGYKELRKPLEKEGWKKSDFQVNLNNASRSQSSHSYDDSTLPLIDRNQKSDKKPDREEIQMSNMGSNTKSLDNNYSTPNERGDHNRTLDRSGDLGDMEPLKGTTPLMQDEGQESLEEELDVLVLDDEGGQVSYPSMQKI
inactive: [1] 0.06 | [2] 0.037 | [3] 0.036 | [4] -0.034 | [5] -0.098 | [6] 0.073 | [7] -0.032 | [8] 0.004 | [9] -0.012 | [10] 0.024

DDX4 (UniProt Q9NQI0)
inactive: [1] -0.044 | [2] -0.015 | [3] 0.069 | [4] -0.071 | [5] -0.021 | [6] 0.015 | [7] -0.167 | [8] 0 | [9] -0.027

CYP51A1 (UniProt Q16850)
UniProt Q16850, sequence (Q16850 whole entry, looked up): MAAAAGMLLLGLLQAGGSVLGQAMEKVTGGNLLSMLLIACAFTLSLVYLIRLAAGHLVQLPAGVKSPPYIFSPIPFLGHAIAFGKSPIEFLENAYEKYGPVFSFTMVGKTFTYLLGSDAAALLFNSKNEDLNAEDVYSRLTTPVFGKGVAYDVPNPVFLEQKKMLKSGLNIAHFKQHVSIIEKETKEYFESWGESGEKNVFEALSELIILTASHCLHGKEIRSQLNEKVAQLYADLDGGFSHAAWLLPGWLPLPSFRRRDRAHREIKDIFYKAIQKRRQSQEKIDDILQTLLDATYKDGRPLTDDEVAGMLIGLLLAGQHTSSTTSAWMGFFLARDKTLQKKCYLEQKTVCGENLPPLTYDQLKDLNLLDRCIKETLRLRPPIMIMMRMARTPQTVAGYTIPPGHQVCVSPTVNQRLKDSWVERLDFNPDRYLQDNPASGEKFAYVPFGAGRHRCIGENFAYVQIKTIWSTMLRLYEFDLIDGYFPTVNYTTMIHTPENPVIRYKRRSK
inactive: [1] -0.014 | [2] -0.007 | [3] -0.011 | [4] 0.053 | [5] 0.01 | [6] -0.02 | [7] -0.103 | [8] -0.066 | [9] -0.043 | [10] 0.001

COG2 (UniProt Q14746)
UniProt Q14746, sequence (Q14746 whole entry, looked up): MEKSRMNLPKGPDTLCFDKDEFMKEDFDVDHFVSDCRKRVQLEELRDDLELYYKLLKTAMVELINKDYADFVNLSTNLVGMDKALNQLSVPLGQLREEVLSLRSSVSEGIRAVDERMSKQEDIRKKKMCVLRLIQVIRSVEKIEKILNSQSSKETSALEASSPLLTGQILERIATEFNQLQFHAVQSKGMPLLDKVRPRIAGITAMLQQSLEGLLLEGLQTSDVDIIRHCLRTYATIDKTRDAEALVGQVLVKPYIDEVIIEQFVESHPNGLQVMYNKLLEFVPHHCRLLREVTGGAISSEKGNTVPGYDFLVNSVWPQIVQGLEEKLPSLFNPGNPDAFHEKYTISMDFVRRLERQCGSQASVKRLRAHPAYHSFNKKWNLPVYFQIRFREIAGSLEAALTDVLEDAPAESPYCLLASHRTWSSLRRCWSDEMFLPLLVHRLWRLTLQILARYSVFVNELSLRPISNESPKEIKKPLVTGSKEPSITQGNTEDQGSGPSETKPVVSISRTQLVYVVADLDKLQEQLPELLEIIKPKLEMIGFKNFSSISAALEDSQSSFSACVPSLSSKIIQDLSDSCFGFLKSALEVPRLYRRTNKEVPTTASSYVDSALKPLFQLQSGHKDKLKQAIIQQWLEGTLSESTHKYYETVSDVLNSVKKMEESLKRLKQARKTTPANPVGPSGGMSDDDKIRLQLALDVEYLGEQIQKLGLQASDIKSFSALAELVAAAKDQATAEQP
inactive: [1] 0.023 | [2] 0.012 | [3] 0.077 | [4] -0.052 | [5] -0.088 | [6] 0.106 | [7] 0.032 | [8] -0.093 | [9] 0.002 | [10] 0.037

DNAJC1 (UniProt Q96KC8)
inactive: [1] -0.019 | [2] 0.006 | [3] 0.053 | [4] 0.017 | [5] -0.012 | [6] 0.067 | [7] 0.033 | [9] 0.029 | [10] -0.002
active: [8] -0.293
